# Results published in PubChem BioAssay AID652197 (Broad Institute, 2013).
# “And” between values parts separate entries of the source, which are not always exact repeats. Identical values can stand only once. Out of some 340,000 compounds screened, about 500 (0.15%) were called active. For the sample, actives were picked, then their nearest neighbours and some compounds at random. Values without a mark were called inactive.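 How the source made its calls: active means mean replicate inhibition of at least 30%, or all replicates individually reaching that 30% level; inactive means mean below 30% and not every replicate reaching it.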
# Biological target: Endoplasmic reticulum aminopeptidase 1 (Homo sapiens) (UniProt Q9NZ08)
# Experiment: human ERAP1 aminopeptidase inhibitors, primary screen, biochemical, single point, plate reader (AID 652197);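 further: 0% = neutral control wells and 100% = L-leucinethiol positive control wells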
# Details: recombinant ERAP1, Leu-AMC fluorescence, 60 min; at 10.7 µM; hits give high values
# Endoplasmic reticulum aminopeptidase 1 (Homo sapiens), sequence (Q9NZ08 whole entry, looked up): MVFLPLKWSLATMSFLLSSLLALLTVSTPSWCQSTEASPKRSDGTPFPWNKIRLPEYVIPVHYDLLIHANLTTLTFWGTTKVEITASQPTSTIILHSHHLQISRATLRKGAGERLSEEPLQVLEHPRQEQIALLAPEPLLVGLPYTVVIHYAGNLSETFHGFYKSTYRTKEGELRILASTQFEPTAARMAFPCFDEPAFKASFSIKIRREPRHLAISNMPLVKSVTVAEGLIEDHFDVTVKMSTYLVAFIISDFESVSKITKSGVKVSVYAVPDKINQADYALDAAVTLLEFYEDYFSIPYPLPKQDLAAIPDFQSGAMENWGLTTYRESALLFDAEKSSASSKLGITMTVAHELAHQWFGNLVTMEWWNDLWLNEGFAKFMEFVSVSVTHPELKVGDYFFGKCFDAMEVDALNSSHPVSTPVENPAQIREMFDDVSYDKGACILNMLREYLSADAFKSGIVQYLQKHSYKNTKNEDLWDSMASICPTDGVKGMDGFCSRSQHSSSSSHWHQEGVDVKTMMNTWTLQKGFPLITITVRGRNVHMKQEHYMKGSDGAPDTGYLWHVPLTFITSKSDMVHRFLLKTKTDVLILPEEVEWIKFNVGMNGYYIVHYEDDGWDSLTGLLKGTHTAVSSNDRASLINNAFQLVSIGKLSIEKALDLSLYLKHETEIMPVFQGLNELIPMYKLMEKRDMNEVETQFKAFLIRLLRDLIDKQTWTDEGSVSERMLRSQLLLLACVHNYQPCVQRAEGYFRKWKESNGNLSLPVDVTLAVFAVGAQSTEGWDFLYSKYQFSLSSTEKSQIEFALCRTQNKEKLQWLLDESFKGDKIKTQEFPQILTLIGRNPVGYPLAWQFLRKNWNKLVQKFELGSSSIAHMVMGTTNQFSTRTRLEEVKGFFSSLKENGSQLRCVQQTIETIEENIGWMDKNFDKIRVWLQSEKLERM
row,Compound,inhibition
1,N#Cc1c(N2CCCCC2)nc(N)c2c(N)nc(SCC(=O)O)cc12,46.5% (active)
2,Cc1noc(C)c1S(=O)(=O)Nc1cccc2c1O[C@@H](CN(C)S(=O)(=O)c1cn(C)cn1)[C@@H](C)CN([C@H](C)CO)C2=O,1.15%
3,CNC[C@H]1Oc2cc(-c3ccc(OC)cc3)ccc2S(=O)(=O)N([C@H](C)CO)C[C@@H]1C,-1.76%
4,Cc1ccc(-c2ccccc2[C@H]2[C@@H](C#N)N(c3ncc(-c4ccccc4)s3)[C@@H]2CO)cc1,-2.75%
5,O=C(C[C@@H]1C=C[C@H](NC(=O)C2CCC2)[C@@H](CO)O1)NCC1CC1,0.604%
6,O=C1C(Cl)=C(Oc2ccccc2)C(=O)c2ccccc21,4.33%
7,CO[C@@H]1CC[C@@H]2CCOc3c(C#N)cccc3C(=O)N(C)C[C@H](C)C(=O)N(C)C[C@H]1O2,0.999%
8,O=C(O)c1[nH]c2ccccc2c1C(c1cccc(O)c1)c1c(C(=O)O)[nH]c2ccccc12,34.8% (active)
9,COc1ccc(C#Cc2cnc3c(c2)C(=O)N([C@H](C)CO)C[C@@H](C)[C@@H](CN(C)C(=O)CN(C)C)O3)cc1,6.88%
10,O=C(Nc1ccccc1F)N[C@@H]1CC[C@@H](CCNC(=O)C2CC2)O[C@H]1CO,-0.77%
11,COCCNC(=O)Nc1ccc2nc(-c3ccco3)c(-c3ccco3)nc2c1,30.5% (active)
12,Cc1nnc(Sc2nc3c(c(=O)[nH]c(=O)n3C)n2Cc2ccccc2)s1,-0.766%
13,O=C(O)CSc1ccc(S(=O)(=O)N2CCCC2)cn1,0.672%
14,Cc1noc(C)c1NC(=O)N(C)C[C@@H]1OCCCC[C@H](C)Oc2ccc(NS(=O)(=O)c3c(C)noc3C)cc2C(=O)N([C@@H](C)CO)C[C@@H]1C,-2.92%
15,CN(C)C(=O)C[C@H]1C[C@H]2c3cc(NC(=O)Nc4ccc(C(F)(F)F)cc4)ccc3O[C@H]2[C@@H](CO)O1,-0.814%
16,C[N+](C)(C)CCNC(=O)c1cc[n+](Cc2ccccc2)c(/C=N/O)c1,105% (active)
17,CN1CCN(C(=O)C[C@H]2CC[C@@H]3[C@H](COC[C@@H](O)CN3CC3CCCC3)O2)CC1,4.35%
18,O=C(OCC(=O)c1c[nH]c2ccccc12)c1cccc(O)c1,-0.958%
19,O=C(Cc1ccccc1)N1C[C@@H]2[C@H](c3ccccc31)[C@@H](CO)N2C(=O)C1CCOCC1,-0.84%
20,CN1CCCCC(NC(=O)C(C)(C)C)C1=O (centres undefined),-3.81%
21,O=S(=O)(c1ccc(F)cc1)N1CC[C@@H]2[C@@H](CO)Nc3ccc(-c4ccccc4F)cc3[C@@H]21,1%
22,O=C(O)C[C@@H]1C[C@@H]2c3cc(NC(=O)NC4CCCC4)ccc3O[C@@H]2[C@H](CO)O1,0.604%

row,Compound,inhibition
1,COc1ccc(CCn2c(=N)c(C(=O)NCC3CCCO3)cc3c(=O)n4cccc(C)c4nc32)cc1OC (centres undefined),1.75%
2,COc1ccc(C(=O)NCc2nnc(SCC(=O)NC3=NCCS3)n2C)cc1,1.94%
3,O=C(Nc1ccccc1F)N1CC(=O)N2[C@H](C1)[C@@H](c1ccc(C#CC3CC3)cc1)[C@@H]2CO,-0.691%
4,O=C(Cc1ccccc1)N1CC[C@@H]2[C@H](CO)Nc3ccc(-c4ccccc4)cc3[C@@H]21,4.96%
5,COc1ccc2sc(-c3ccc(N(C)C)cc3)c(C#CCO)c2c1,0.776%
6,CO[C@@H](CN(C)S(=O)(=O)c1ccccc1)[C@H](C)CN(Cc1ccccc1Cl)[C@H](C)CO,-0.894%
7,COc1ccc2c3c([nH]c2c1)[C@@H](CO)N(S(C)(=O)=O)CC31CN(CC2CC2)C1,-2.67%
8,O=C(Nc1ccccc1F)N1CC(=O)N2[C@H](CO)[C@H](c3ccc(C#CC4CC4)cc3)[C@@H]2C1,-1.09%
9,Cc1ccc(-c2ccc(C3[C@H]4CNC[C@@H]3N4S(=O)(=O)c3ccccc3C)cc2)cc1 (some centres undefined),1.57% and -0.081%
10,O=C(CN1C(=O)NC2(CCCCCC2)C1=O)NCc1cccs1,-3.05%
11,N#C[C@@H]1[C@H](c2ccccc2-c2ccccc2F)[C@@H](CO)N1C(=O)C1CCOCC1,0.396%
12,COCCNC(=O)CSc1nc(N)c(NC(=O)c2ccco2)c(=O)[nH]1,-7.96%
13,Cc1ccc(S(=O)(=O)Nc2ccc3c(c2)C(=O)N([C@@H](C)CO)C[C@@H](C)[C@H](CN(C)Cc2ccc(Cl)c(Cl)c2)OCCCC[C@@H](C)O3)cc1,0.461%
14,O=C(Nc1ccc(F)cc1)N[C@H]1CC[C@H](CCn2cc(C3(O)CCCC3)nn2)O[C@@H]1CO,-1.65%
15,C[C@@H](NC(=O)C[C@H]1C=C[C@@H](NC(=O)CN2CCOCC2)[C@@H](CO)O1)c1ccccc1,9%
16,Cc1cccn2c(=O)c3cc(C(=O)NCCN4CCOCC4)c(=N)n(Cc4cccnc4)c3nc12,54.5% (active)
17,O=C(C[C@@H]1CC[C@H](NC(=O)NC2CCCCC2)[C@H](CO)O1)NCc1ccc(F)cc1,0.011%
18,COc1cccc(-c2ccc([C@@H]3[C@@H](CO)N4C(=O)CN(C(=O)C5CCCCC5)C[C@H]34)cc2)c1,-0.992%
19,CC(=O)O[C@H]1CC[C@@]2(C)[C@@H](CC[C@@H]3[C@@H]2CC[C@]2(C)[C@@H](C(C)(C)O)C[C@@H]32)C1,-4.42%
20,CCCc1nc(-c2cc3cc(C)ccc3[nH]c2=O)no1,55.1% (active)
21,COc1cccc(NC(=O)N[C@H]2C=C[C@H](CC(=O)NCc3ccccn3)O[C@@H]2CO)c1,6.83%
22,C[C@H]([C@@H](O)[C@@H](O)[C@@H](C)C(C)(C)C)[C@H]1CC[C@H]2C3CC[C@H]4C[C@H](OS(=O)(=O)O)[C@@H](OS(=O)(=O)O)C[C@]4(C)[C@H]3CC[C@]12C (some centres undefined),51.7% (active)
